Test in all cases: NCI-60 one-dose screen, 48 h (100 = growth as untreated, 0 = no growth, -100 = all killed)
One assay deals with SR leukemia. Conditions: 10 µM unless noted.
A further assay relates to OVCAR-8 ovarian. Conditions: 10 µM unless noted.
The test system of a further assay is OVCAR-5 ovarian. To be noted: 10 µM unless noted.
In the next assay the test system is OVCAR-4 ovarian. Conditions: 10 µM unless noted.
In the next assay the test system is IGROV1 ovarian. Conditions: 10 µM unless noted.
The next assay relates to OVCAR-3 ovarian. To be noted: 10 µM unless noted.
A further assay relates to HS 578T breast. To be noted: 10 µM unless noted.
The next assay relates to NCI/ADR-RES ovarian. To be noted: 10 µM unless noted.
Another assay concerns T-47D breast. To be noted: 10 µM unless noted.
The next assay concerns BT-549 breast. Conditions: 10 µM unless noted.
Another assay concerns MDA-MB-435 melanoma. To be noted: 10 µM unless noted.
The next assay concerns SW-620 colon. To be noted: 10 µM unless noted.
For the next assay, the system named is MCF7 breast.
For a further assay, the system named is HCT-116 colon. To be noted: 10 µM unless noted.
For the next assay, the system named is HCC-2998 colon. Conditions: 10 µM unless noted.
The subject of a further assay is SK-OV-3 ovarian. To be noted: 10 µM unless noted.
For another assay, the system named is KM12 colon. To be noted: 10 µM unless noted.
Another assay concerns RPMI-8226 leukemia. Conditions: 10 µM unless noted.

“And” between values parts separate entries of the source, which are not always exact repeats. Identical values can stand only once. Compounds without any hit were thinned out: in the full panel of roughly 83,000, 20% have a hit.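 Negative percent growth values reflect cell death: -40 means 40% of the cells present at the start died, and -100 means all died.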 A number with no mark means an inactive call. The source made the active and inactive calls. Rule for the calls: active = growth percent below 10; inactive = the rest.

`CC(=O)OC(C)C(=O)NCC(C)O` (configuration not stated): the growth in the assay on SR leukemia was 88%; in the assay on OVCAR-8 ovarian, 102%; with OVCAR-5 ovarian it was 104%; in the assay on OVCAR-4 ovarian, 100%; with IGROV1 ovarian it was 114%; with OVCAR-3 ovarian, 107%. Also, the growth with HS 578T breast was 86%; in the assay on NCI/ADR-RES ovarian, 106%; in the assay on T-47D breast, 96.3%; in the assay with BT-549 breast, 111%; in the assay on MDA-MB-435 melanoma it was 111%; with SW-620 colon, 94.3%. The growth in the assay on MCF7 breast (10 µM unless noted) is 96.9%; in the assay on HCT-116 colon, 95.2%; with HCC-2998 colon, 99.4%.
As for `c1ccc(-c2nc3ccccc3s2)cc1`, the growth in the assay on SR leukemia is 103%; in the assay on OVCAR-8 ovarian, 88.3%; in the assay on OVCAR-5 ovarian it was 84.1%; in the assay on OVCAR-4 ovarian, 101%; in the assay on IGROV1 ovarian it was 75.4%; in the assay with OVCAR-3 ovarian, 105%. The growth was 93% with HS 578T breast; 96.1% with NCI/ADR-RES ovarian; 96.8% with BT-549 breast; 110% in the assay with MDA-MB-435 melanoma; 93.6% in the assay with SW-620 colon; 80.3% in the assay on MCF7 breast (10 µM unless noted). Further, the growth in the assay with HCT-116 colon was 97.3%.
Consider `CCOC(=O)c1c(C)cc(=O)oc1C`, for which the growth was 92% in the assay on SR leukemia; 111% in the assay on OVCAR-8 ovarian; 101% in the assay on OVCAR-5 ovarian; 108% with OVCAR-4 ovarian; 103% with SK-OV-3 ovarian; 99.2% with IGROV1 ovarian. In addition, the growth with OVCAR-3 ovarian is 121%; in the assay on NCI/ADR-RES ovarian, 104%; with T-47D breast, 102%; with BT-549 breast, 97.3%; in the assay with SW-620 colon, 110%; in the assay with MCF7 breast (10 µM unless noted), 97.1%. Further, the growth with HCT-116 colon was 95.4%; in the assay with HCC-2998 colon, 103%.
On to `O=C(CO)C(O)C(O)C(O)C(O)CO` (configuration not stated), for which the growth in the assay with SR leukemia is 103% and 93.9%; in the assay with OVCAR-8 ovarian, 108% and 99.9%; with OVCAR-5 ovarian it was 105% and 109%; with OVCAR-4 ovarian, 108% and 116%; in the assay on IGROV1 ovarian it was 106% and 109%; in the assay on OVCAR-3 ovarian it was 110% and 109%. Further, the growth is 106% and 107% with NCI/ADR-RES ovarian; 111% and 117% with BT-549 breast; 110% and 107% with MDA-MB-435 melanoma; 105% and 100% in the assay with SW-620 colon; 101% and 102% in the assay on MCF7 breast (10 µM unless noted); 99.7% and 97.4% in the assay with HCT-116 colon. The growth in the assay with HCC-2998 colon was 109% and 119%; in the assay on KM12 colon, 106% and 105%.
In the case of `OCC1OC(O)C(O)C(O)C1O` (configuration not stated), the growth in the assay on SR leukemia is 106%; in the assay on OVCAR-8 ovarian, 108%; in the assay with OVCAR-5 ovarian it was 106%; in the assay with OVCAR-4 ovarian, 103%; in the assay on IGROV1 ovarian it was 126%; in the assay with OVCAR-3 ovarian, 120%. The growth in the assay on HS 578T breast was 116%; with NCI/ADR-RES ovarian it was 101%; in the assay on T-47D breast it was 102%; in the assay on BT-549 breast, 110%; in the assay with MDA-MB-435 melanoma, 113%; with SW-620 colon, 96.9%. For the same compound, the growth in the assay on MCF7 breast (10 µM unless noted) is 82.6%; in the assay on HCT-116 colon, 104%; with HCC-2998 colon it was 94%.
Regarding `CN(C)CC1CCCCCC(CN(C)C)C1=O` (configuration not stated), the growth in the assay on SR leukemia is 5.93% (active); in the assay with OVCAR-8 ovarian, 80.3%; in the assay on OVCAR-5 ovarian, 146%; with OVCAR-4 ovarian it was 79%; with IGROV1 ovarian, 34.2%; in the assay on OVCAR-3 ovarian it was -12.7% (active). Also, the growth in the assay with NCI/ADR-RES ovarian was 88.3%; in the assay with T-47D breast it was 22.2%; with BT-549 breast it was 95%; with MDA-MB-435 melanoma, 81.2%; in the assay on SW-620 colon it was -64.3% (active); in the assay on MCF7 breast (10 µM unless noted) it was 24.7%. Also, the growth is -35.5% (active) with HCT-116 colon, 117% in the assay with HCC-2998 colon and 102% in the assay on KM12 colon.
For `O=C(/C=C/c1ccccc1)c1ccccc1`, the growth in the assay on RPMI-8226 leukemia was 32%; in the assay on OVCAR-8 ovarian, 103%; in the assay with OVCAR-5 ovarian it was 98.4%; in the assay on OVCAR-4 ovarian, 95.3%; with IGROV1 ovarian it was 84.7%; in the assay with OVCAR-3 ovarian, 98.7%. Besides, the growth is 118% with NCI/ADR-RES ovarian; 64.6% with T-47D breast; 126% in the assay on BT-549 breast; 76.6% in the assay on MDA-MB-435 melanoma; 86.6% with SW-620 colon; -2.52% (active) in the assay with MCF7 breast (10 µM unless noted). Besides, in the assay with HCT-116 colon, the growth is 6.71% (active).
In the case of `Cc1cc(-c2ccc(N=Nc3ccc4c(S(=O)(=O)O)cc(S(=O)(=O)O)c(N)c4c3O)c(C)c2)ccc1N=Nc1ccc2c(S(=O)(=O)O)cc(S(=O)(=O)O)c(N)c2c1O`, the growth with OVCAR-8 ovarian was 101%; in the assay with OVCAR-5 ovarian, 90.2%; with IGROV1 ovarian, 78.5%; in the assay on OVCAR-3 ovarian it was 95.5%; with HS 578T breast it was 119%; in the assay on NCI/ADR-RES ovarian it was 103%. Besides, the growth is 93.1% in the assay on T-47D breast; 86.1% in the assay on BT-549 breast; 98.5% with MDA-MB-435 melanoma; 110% in the assay on SW-620 colon; 103% with MCF7 breast (10 µM unless noted); 85.8% with HCT-116 colon.
On to `CC1(C)COC(=S)N1`, for which the growth is 93.8% in the assay with SR leukemia; 103% with OVCAR-8 ovarian; 93.4% in the assay with OVCAR-5 ovarian; 102% in the assay with OVCAR-4 ovarian; 95.8% with IGROV1 ovarian; 110% with OVCAR-3 ovarian. In addition, the growth with NCI/ADR-RES ovarian is 106%; in the assay on T-47D breast, 99.9%; with BT-549 breast it was 102%; with MDA-MB-435 melanoma it was 101%; in the assay with SW-620 colon it was 109%; in the assay on MCF7 breast (10 µM unless noted), 105%. The growth is 105% in the assay with HCT-116 colon, 106% with HCC-2998 colon and 112% with KM12 colon.
For `O=[N+]([O-])c1cccc(SSc2cccc([N+](=O)[O-])c2)c1`, the growth was 81% in the assay with SR leukemia; 100% in the assay with OVCAR-8 ovarian; 104% in the assay with OVCAR-5 ovarian; 105% in the assay with OVCAR-4 ovarian; 109% in the assay on IGROV1 ovarian; 127% with OVCAR-3 ovarian. The growth with HS 578T breast is 121%; in the assay with NCI/ADR-RES ovarian, 116%; with T-47D breast it was 76.9%; in the assay on BT-549 breast, 101%; in the assay on MDA-MB-435 melanoma, 102%; with SW-620 colon, 109%. Also, the results for the growth in the assay on MCF7 breast (10 µM unless noted), with HCT-116 colon and with KM12 colon were 93.7%, 94% and 107%, respectively.
As for `NC1CCC(C(=O)O)CC1` (configuration not stated), the growth in the assay on SR leukemia is 111% and 105%; with OVCAR-8 ovarian, 109% and 113%; in the assay with OVCAR-5 ovarian, 93.9% and 100%; in the assay on OVCAR-4 ovarian it was 107% and 103%; in the assay with IGROV1 ovarian, 115% and 111%; in the assay on OVCAR-3 ovarian, 103% and 107%. In addition, the growth in the assay on HS 578T breast was 86.4% and 94.8%; in the assay with NCI/ADR-RES ovarian it was 110% and 107%; in the assay with T-47D breast, 90.5% and 95.8%; in the assay with MDA-MB-435 melanoma it was 106%; with SW-620 colon, 93.7% and 100%; in the assay with MCF7 breast (10 µM unless noted), 96% and 95.2%. The growth in the assay with HCT-116 colon was 94.9% and 99.3%.
`COc1ccc2cc1Oc1ccc(cc1)C[C@H]1c3cc(c(OC)cc3CCN1C)Oc1c(OC)c(OC)cc3c1[C@H](C2)N(C)CC3`: the growth in the assay with SR leukemia is -7.9% (active); in the assay with OVCAR-5 ovarian it was 72.3%; in the assay on OVCAR-3 ovarian, 70.4%; in the assay on HS 578T breast, 46%; in the assay with NCI/ADR-RES ovarian, 56.8%; with T-47D breast it was 93.1%. Moreover, the growth is 28.5% in the assay with BT-549 breast; 24.7% with MDA-MB-435 melanoma; 40.1% in the assay on SW-620 colon; 52.7% with MCF7 breast (10 µM); 98.3% and 67.5% with MCF7 breast (100 µM); 14% in the assay with HCT-116 colon.
With `N#CC(C#N)N=Nc1cc(Cl)ccc1Cl`, the growth in the assay with SR leukemia is 106%; in the assay with OVCAR-8 ovarian, 90%; in the assay with OVCAR-5 ovarian, 97.4%; in the assay on OVCAR-4 ovarian, 98.9%; with OVCAR-3 ovarian, 106%; in the assay on HS 578T breast it was 116%. Moreover, the growth in the assay with NCI/ADR-RES ovarian is 112%; in the assay on T-47D breast, 96.7%; in the assay on BT-549 breast, 101%; with SW-620 colon it was 104%; with MCF7 breast (10 µM unless noted), 93.7%; with HCT-116 colon, 97.2%. The growth with HCC-2998 colon was 104%.
Consider `COc1ccc(Nc2ccc3ccccc3c2)cc1`, for which the growth with OVCAR-5 ovarian was 97.4%; with OVCAR-4 ovarian, 79.5%; with SK-OV-3 ovarian it was 72.6%; with OVCAR-3 ovarian it was 78.7%; with NCI/ADR-RES ovarian, 65.7%; in the assay on T-47D breast, 65.6%. For the same compound, the growth in the assay with BT-549 breast was 94.7%; with MDA-MB-435 melanoma it was 22.1%; in the assay with SW-620 colon, 72.1%; in the assay with MCF7 breast (10 µM unless noted), 58.1%; with HCT-116 colon it was 79%.
With `OC1COC(OCc2ccccc2)C(O)C1O` (configuration not stated), the growth is 99.1% in the assay with OVCAR-5 ovarian; 88.5% in the assay on OVCAR-4 ovarian; 92.4% in the assay on IGROV1 ovarian; 106% in the assay with OVCAR-3 ovarian; 103% in the assay on NCI/ADR-RES ovarian; 89% with T-47D breast. Moreover, the growth is 105% in the assay on BT-549 breast; 104% in the assay on MDA-MB-435 melanoma; 109% in the assay on SW-620 colon; 96% in the assay on MCF7 breast (10 µM unless noted); 99.6% in the assay with HCT-116 colon; 105% in the assay on KM12 colon.
